According to PubChem BioAssay (Tox21):
Records with an inconclusive call do not appear. Entries that show only a call come without a potency. Values without a mark were called inactive. Activity calls are given as the source filed them. Calls follow the shape of the full dose curve.

Target: Progesterone receptor (Homo sapiens) (UniProt P06401)
Experiment: qHTS assay to identify small molecule agonists of the progesterone receptor (PR) signaling pathway (AID 1346784); also: nearly all actives have a fitted effect of over 30% in size
Conditions: PR-UAS-bla HEK293T, beta-lactamase FRET ratio, 16 h; series mostly up to 92.4 µM
Method in brief: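 PR-UAS-bla HEK 293T cells (beta-lactamase reporter under UAS) in 2% charcoal-stripped FBS, dosed with 23 nL compound after 6 hr, incubated 16hr at 37C. LiveBLAzer B/G FRET substrate added, fluorescence read after 2 hours.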
Potency is read from the fitted curve at half-maximal effect.

Progesterone receptor (Homo sapiens), sequence (P06401 whole entry, looked up): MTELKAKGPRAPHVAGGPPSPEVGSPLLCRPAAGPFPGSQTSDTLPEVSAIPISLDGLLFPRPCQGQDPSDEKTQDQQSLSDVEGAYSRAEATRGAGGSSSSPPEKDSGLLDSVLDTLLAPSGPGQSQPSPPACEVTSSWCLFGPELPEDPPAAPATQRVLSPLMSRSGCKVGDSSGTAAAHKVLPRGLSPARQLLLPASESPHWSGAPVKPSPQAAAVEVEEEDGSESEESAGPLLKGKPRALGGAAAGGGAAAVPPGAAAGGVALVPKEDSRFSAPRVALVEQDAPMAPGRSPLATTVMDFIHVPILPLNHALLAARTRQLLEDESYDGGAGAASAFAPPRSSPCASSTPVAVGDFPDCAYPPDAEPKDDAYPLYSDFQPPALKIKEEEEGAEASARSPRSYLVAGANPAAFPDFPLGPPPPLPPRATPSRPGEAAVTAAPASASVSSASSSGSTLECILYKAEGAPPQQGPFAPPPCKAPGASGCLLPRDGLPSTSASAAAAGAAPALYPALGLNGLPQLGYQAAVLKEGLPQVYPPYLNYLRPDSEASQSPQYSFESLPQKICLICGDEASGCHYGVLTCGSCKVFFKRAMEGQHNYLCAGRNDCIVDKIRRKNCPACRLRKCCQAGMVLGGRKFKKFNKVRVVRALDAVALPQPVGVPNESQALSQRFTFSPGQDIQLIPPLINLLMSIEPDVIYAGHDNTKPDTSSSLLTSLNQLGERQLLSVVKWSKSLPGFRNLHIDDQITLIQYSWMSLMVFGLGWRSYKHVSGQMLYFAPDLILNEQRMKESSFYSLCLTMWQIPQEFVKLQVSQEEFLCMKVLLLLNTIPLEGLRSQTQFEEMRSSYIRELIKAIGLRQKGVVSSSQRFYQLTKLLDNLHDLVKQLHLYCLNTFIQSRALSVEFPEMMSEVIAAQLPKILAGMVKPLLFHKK

Row | Compound | Potency | activation
1 | CCC(=O)O[C@]1(C(=O)CCl)[C@@H](C)C[C@H]2[C@@H]3CCC4=CC(=O)C=C[C@]4(C)[C@@]3(F)[C@@H](O)C[C@@]21C | 0.9 nM (active) | –
2 | Nc1cccc(S(=O)(=O)c2cccc(N)c2)c1 | inactive | –
3 | O=CC1CC=CCC1 (stereo not given) | inactive | –
4 | CN(C)CCN(Cc1ccsc1)c1ccccn1 | inactive | –
5 | Brc1c2ccccc2c(Br)c2ccccc12 | – | 5.54% [at 8.39 µM]
6 | COC(C)OC | inactive | –
7 | O=[N+]([O-])c1ccc(NCCO)c(OCCO)c1 | inactive | –
8 | CCCCCC[C@@H](O)C/C=C\CCCCCCCC(=O)OC | inactive | –
9 | COc1ccc2cccc(CCNC(C)=O)c2c1 | inactive | –
10 | OC(C#CCN1CCCC1)(c1ccccc1)c1ccccc1 | inactive | –
11 | CC(C)(C)Cl | inactive | –
12 | CCN(CC)CCNc1ccc(CNC=O)c2sc3ccc(OC)cc3c(=O)c12 | inactive | –
13 | CCOC(=O)C(F)(F)F | inactive | –
14 | CC(=O)c1cccc([N+](=O)[O-])c1 | inactive | –
15 | COc1ccc(C(=O)N2CCN(CC(=O)N3CCOCC3)CC2)cc1 | inactive | –
16 | O=C(O)CNCC(=O)O | – | 1.22% [at 8.39 µM]
17 | O=C(O)c1ccc(S(=O)(=O)O)cc1C(=O)O | inactive | –
18 | CCCn1cnc2c1c(=O)n(CCCCC(C)=O)c(=O)n2C | inactive | –

Row | Compound | Potency | activation
19 | CCCCCCCCCCCC(=O)OC[C@@H](O)[C@H]1OC[C@H](OCCO)[C@H]1OCCO | inactive | –
20 | O=C1OC(CN2CCOCC2)CN1/N=C/c1ccc([N+](=O)[O-])o1 (stereo not given) | inactive | –
21 | Nc1ccc(N)c2c1C(=O)c1ccccc1C2=O | inactive | –
22 | CN(C)c1ccc(C(c2ccccc2)c2ccc(N(C)C)cc2)cc1 | inactive | –
23 | OC[C@H]1O[C@@H](OCCc2ccc(O)cc2)[C@H](O)[C@@H](O)[C@@H]1O | inactive | –
24 | O=C(O)c1ccccc1Cl | inactive | –
25 | COC(=O)c1ccc(I)cc1S(=O)(=O)NC(=O)Nc1nc(C)nc(OC)n1 | inactive | –
26 | CN1CCN(C(c2ccccc2)c2ccccc2)CC1 | inactive | –
27 | C[Si](C)(CCCN)O[Si](C)(C)CCCN | inactive | –
28 | C=C(C)C(=O)OCCO | inactive | –
29 | COc1cc(Cl)ccc1Oc1ccc(Cl)cc1Cl | inactive | –
30 | CCOC(=O)Cc1cccc2ccccc12 | inactive | –
31 | CCOc1ccc(O)cc1 | inactive | –
32 | O=C(O)c1ccc(-n2nc(-c3ccccc3O)nc2-c2ccccc2O)cc1 | inactive | –
33 | O=C1[C@H]2CCCC[C@H]2C(=O)N1CCCCN1CCN(c2nsc3ccccc23)CC1 | inactive | –
34 | C[N+]1(C)CCC(OC(=O)C(O)(c2ccccc2)C2CCCC2)C1 (stereo not given) | inactive | –
35 | O=C(CS)Nc1ccccc1 | inactive | –
